# PubChem BioAssay AID1259415 (National Center for Advancing Translational Sciences (NCATS), 2018)
# In all, about 410,000 compounds went through this assay and about 18,000 (4.4%) were called active. Not shown: some 7% with an inconclusive outcome. This excerpt belongs to a sample that is enriched for actives. Values without a mark were called inactive. Cut-off read from the data, not from the text of the source: active = activity change below about -60%; inconclusive = no clear call, values can overlap the other calls; inactive = above about -39%.
# Assay: qHTS Assay for inhibitors of the human cytomegalovirus (HCMV)
# Conditions: HFF cells, HCMV-luciferase reporter, 72 h; at 57.5 µM; hits give low values
# Method in brief: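 Inhibition of viral replication was scored as loss of reporter luminescence in HFFs infected with HCMV-luciferase (MOI 1 PFU/cell) for 72 h; compounds tested at 2 doses, normalized to buffer and Salinomycin controls.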
# % is set by controls: 0 for no effect and ±100 for the full control effect.
row,Structure (SMILES),"activity change, negative = inhibition"
1,Cc1cc(NC(=O)C(C)SCC(=O)Nc2cccc(S(=O)(=O)N3CCCCCC3)c2)no1 (configuration not stated),-103% (active)
2,COc1ccc(Cc2nnc(SC)[nH]c2=O)cc1,-30.1%
3,O=C(Nc1ccccc1)N1CCC(C(=O)N2CCN(Cc3ccccc3)CC2)CC1,0%
4,C=CCSc1nnc2c(n1)-c1cccc3cccc-2c13,41.1%
5,COc1ccccc1N1CCN(C2C(=O)c3ccccc3N2C(C)=O)CC1 (configuration not stated),0%
6,COC(=O)C(O)(c1ccc(NC(=O)c2ccco2)c(OC)c1)C(F)(F)F (configuration not stated),14.6%
7,Cc1ccc(-c2nnc3c4ccccc4c(C)nn23)cc1NC(=O)c1cccc(Br)c1,35.9%
8,Cn1c(=O)c2c(n3c4ccccc4nc13)NC(=O)CC2c1cccc(Cl)c1 (configuration not stated),1.23%
9,CCOC(=O)[C@]12Cc3cc(OC)ccc3[C@H]1N(C(C)C)C(=O)c1ccccc12,-109% (active)
10,CCCn1c(=N)n(CC(O)COc2ccccc2OC)c2ccccc21 (configuration not stated),-33.4%
11,Cc1cc(C)cc(NS(=O)(=O)c2ccc3[nH]cc(C(=O)N4CCCCC4)c(=O)c3c2)c1,1.5%
12,Cc1ccc(S(=O)(=O)n2nc(C)c(S(=O)(=O)N3CCCCCC3)c2C)cc1,1.89%
13,COC(=O)c1ccc2c(c1)S(=O)(=O)NC2C (configuration not stated),24.6%
14,C=CCN(c1ccc(C(=O)Nc2cc(C)cc(C)c2)cc1)S(C)(=O)=O,-28.7%
15,O=C(NC1CCN(Cc2ccccc2)CC1)c1ccc(Cn2c(=O)c3ccccc3n(Cc3cccc(F)c3)c2=O)cc1,-15.8%
16,CC1=C(C(=O)N(C(C)C)C(C)C)CC(CC(=O)NCCCCc2ccccc2)C(=O)N1CCC1=CCCCC1 (configuration not stated),-112% (active)
17,c1nnc2c3c4c(sc3ncn12)CCC4,-65.9% (active)
18,CCCOc1ccc(NC(=O)CC2C(=O)N(c3ccccc3)C(=O)N2Cc2ccco2)cc1 (configuration not stated),38.3%
19,CCCNC(=O)C1(C)CCCN(Cc2c(C)nn(-c3ccccc3)c2C)C1 (configuration not stated),-77% (active)
20,COc1ccc(C(=O)CSc2c(C(C)C)cnc3c2c(=O)n(C)c(=O)n3C)cc1,8.98%
21,COc1ccc(/C=C/C(=O)Nc2ccc(C)cc2)cc1S(=O)(=O)N1CCOCC1,-73.1% (active)
22,Cn1cc(S(=O)(=O)N2CCCCCC2)cc1C(=O)N1CCN(c2ccc(F)cc2)CC1,-13.3%
23,Cc1nc(N2CCCCC2)sc1C=O,-68.8% (active)
24,CSc1nc(-c2ccc(F)cc2)nc2c1Cc1c(CO)cnc(C)c1O2,4.76%

row,Structure (SMILES),"activity change, negative = inhibition"
1,CCCCOc1ccc(Cn2c(=O)oc3ccc(C)cc32)cc1OC,-4.31%
2,Cc1c(C(=O)OC(C)C)sc(NC(=O)c2cccnc2)c1C#N,4.66%
3,O=C(NNc1cc(Cl)cc(Cl)c1)c1c(F)cccc1Cl,-68.5% (active)
4,Cc1ccc(-c2cc(C(=O)Oc3ccccc3Cl)no2)cc1C,81.2%
5,CCOc1ccc(NC(=O)CN(Cc2ccccc2)S(=O)(=O)c2ccc(Cl)cc2)cc1,2.3%
6,CC[C@H](C)C(=O)N[C@H]1CCCN1C(=O)/C=C/c1ccccc1,-28.4%
7,Nc1nc(SCC(=O)NCCN2CCOCC2)nc2sc3c(c12)CCC3,5.31%
8,CCc1ccccc1NC(=O)CSc1nnc(-c2ccccc2)c(-c2ccccc2)n1,-84.3% (active)
9,O=C(c1ccco1)N(Cc1nc2ccccc2c(=O)[nH]1)C1CCCC1,-0.921%
10,Cc1ccc(O)c(-c2cc(C(=O)NCc3ccccc3)[nH]n2)c1,1.75%
11,COc1cc(NC(=O)c2cc(C3CC3)nc3c2c(C)nn3-c2ccccc2)cc(OC)c1,-30%
12,O=C(CN(c1ccc2c(c1)OCCO2)S(=O)(=O)c1ccccc1)Nc1ccc2c(c1)OCO2,-86.6% (active)
13,O=C(Cn1ncc2c3ccccc3n(Cc3ccccc3)c2c1=O)NC1CCCCCC1,12.7%
14,COc1ccccc1Cc1nc2ccccc2nc1SCC(=O)N1CCCc2ccccc21,8.07%
15,CC(C)CCOc1ccc(C(=O)C[N+]2(C)CCOCC2)cc1,-4.43%
16,CC(=O)c1cc(C#N)c(N2CCCCC2)nc1C,-92.4% (active)
17,Cc1cc2nc(-c3ccc(NC(=O)c4cc5ccccc5o4)cc3)oc2cc1C,98.1%
18,CN(C)C(CNC(=O)c1cccc(S(=O)(=O)Nc2ccc(Br)cc2)c1)c1ccco1 (configuration not stated),-19.6%
19,CCOc1ccc2oc(C(=O)N(CC)CC(=O)Nc3ccc(NC(C)=O)cc3)c(C)c2c1,-18.7%
20,Cc1nn(C)c(C)c1CN(C(=O)CCc1nnc(Cc2c[nH]c3ccccc23)o1)C(C)C,9.02%
21,O=C(CCSCc1cccc(F)c1)NCc1ccccc1,-2.8%
22,O=C(Cn1c(=O)n(Cc2ccccc2)c(=O)c2sc3ccccc3c21)Nc1ccccc1F,20.5%
23,O=C1CC(c2nnc(Cc3ccc(Cl)cc3)o2)CN1c1ccccc1 (configuration not stated),-4.62%
